Laboratory results published in PubChem BioAssay AID1159580 (chemical genetic matrix, 2015).
Values joined by “and” are separate entries in the source; they are usually repeats but may differ in a detail not shown here. Identical values can stand only once. Screen size: about 5,500 compounds; about 2,000 (36%) were called active. Roughly 18% stayed inconclusive and do not appear here. Cut-off read from the data, not from the text of the source: active = normalized growth mostly below about 0.91 (no sharp cut-off); inconclusive = no clear call, values can overlap the other calls; inactive = mostly above about 0.92. The list shows a part of the results.

Test: chemical genetic growth profiling, strain panel (AID 1159580);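 note: tested at 20 µM; growth read once vehicle control cultures reached saturation at 30 °C; 1 = growth at the plate median or of vehicle wells; lower values mean less growth of the strain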
Conditions: S. cerevisiae deletion strains, growth OD

Measured: normalized growth

O=C1C=C2C(=CCOC2O)O1 (stereo unspecified)
inactive: locus YAL013W, strain DEP1, hits give low values 0.922 | locus YBR229C, strain ROT2, hits give low values 0.991 | locus YCL029C, strain bik1, hits give low values 0.913 | locus YDL134C, strain PPH21, hits give low values 0.9 | locus YDR195W, strain ref2 0.927 | locus YER111C, strain swi4, hits give low values 0.938 | locus YER155C, strain BEM2, hits give low values 0.962 | locus YHR094C, strain hxt1, hits give low values 0.948 | locus YJL115W, strain asf1, hits give low values 0.961 | locus YJL134W, strain LCB3, hits give low values 0.961 | locus YJL168C, strain set2, hits give low values 0.939 | locus YJR043C, strain POL32, hits give low values 0.882 | locus YJR066W, strain TOR1, hits give low values 0.831
active: locus YAL021C, strain ccr4, hits give low values 0.679 | locus YAL026C, strain drs2, hits give low values 0.644 | locus YAL030W, strain snc1, hits give low values 0.781 | locus YBL061C, strain skt5, hits give low values 0.796 | locus YBR009C, strain hhf1, hits give low values 0.71 | locus YBR021W, strain FUR4, hits give low values 0.762 | locus YBR023C, strain chs3, hits give low values 0.784 | locus YBR171W, strain sec66, hits give low values 0.672 | locus YBR231C, strain swc5, hits give low values 0.73 | locus YBR279W, strain paf1, hits give low values 0.78 | locus YCL011C, strain gbp2, hits give low values 0.759 | locus YCL016C, strain dcc1, hits give low values 0.73 | locus YCL069W, strain vba3, hits give low values 0.752 | locus YCR088W, strain abp1, hits give low values 0.792 | locus YDL005C, strain med2, hits give low values 0.881 | locus YDL035C, strain GPR1, hits give low values 0.776 | locus YDL040C, strain nat1, hits give low values 0.887 | locus YDL074C, strain BRE1, hits give low values 0.678 | locus YDL101C, strain DUN1, hits give low values 0.851 | locus YDL185W, strain tfp1, hits give low values 0.789 | locus YDL192W, strain arf1, hits give low values 0.789 | locus YDR001C, strain nth1, hits give low values 0.846 | locus YDR069C, strain doa4, hits give low values 0.652 | locus YDR101C, strain arx1, hits give low values 0.8 | locus YDR137W, strain rgp1, hits give low values 0.335 | locus YDR150W, strain NUM1, hits give low values 0.831 | locus YDR159W, strain sac3, hits give low values 0.847 | locus YDR162C, strain NBP2, hits give low values 0.258 | locus YDR297W, strain sur2, hits give low values 0.797 | locus YDR318W, strain mcm21, hits give low values 0.793 | locus YDR334W, strain swr1, hits give low values 0.845 | locus YDR335W, strain msn5, hits give low values 0.698 | locus YDR388W, hits give low values 0.864 | locus YDR392W, strain spt3, hits give low values 0.555 | locus YDR502C, strain sam2, hits give low values 0.763 | locus YEL003W, strain gim4, hits give low values 0.659 | locus YEL037C, strain rad23, hits give low values 0.82 | locus YEL061C, strain CIN8 (second series), hits give low values 0.759 | locus YEL061C, strain CIN8, hits give low values 0.848 | locus YER015W, strain faa2, hits give low values 0.635 | locus YER016W, strain bim1, hits give low values 0.833 | locus YER110C, hits give low values 0.597 | locus YER155C, strain BEM2 (second series), hits give low values 0.303 | locus YER167W, strain BCK2, hits give low values 0.795 | locus YFR010W, strain ubp6, hits give low values 0.613 | locus YGL078C, strain dbp3, hits give low values 0.869 | locus YGL086W, strain mad1, hits give low values 0.806 | locus YGL167C, strain pmr1, hits give low values 0.846 | locus YGL173C, strain kem1, hits give low values 0.707 | locus YGL227W, strain vid30, hits give low values 0.843 | locus YGL240W, strain doc1, hits give low values 0.487 | locus YGL248W, strain PDE1, hits give low values 0.883 | locus YGL253W, strain hxk2, hits give low values 0.657 | locus YGR078C, strain PAC10, hits give low values 0.702 | locus YGR135W, strain pre9, hits give low values 0.784 | locus YGR229C, strain SMI1, hits give low values 0.366 | locus YGR252W, strain gcn5, hits give low values 0.462 | locus YHR013C, strain ard1, hits give low values 0.589 | locus YHR027C, strain rpn1, hits give low values 0.71 | locus YHR030C, strain SLT2, hits give low values 0.9 and 0.845 | locus YHR079C, strain IRE1 (second series), hits give low values 0.858 | locus YHR079C, strain IRE1, hits give low values 0.84 | locus YHR129C, strain ARP1, hits give low values 0.855 | locus YHR142W, strain chs7, hits give low values 0.684 | locus YHR200W, strain rpn10, hits give low values 0.91 | locus YIL066C, strain RNR3, hits give low values 0.776 | locus YIL073C, strain SPO22, hits give low values 0.5 | locus YIL125W, strain kgd1, hits give low values 0.886 | locus YIR030C, strain dcg1, hits give low values 0.911 | locus YJL092W, strain hpr5, hits give low values 0.744 | locus YJL095W, strain BCK1 (second series), hits give low values 0.833 | locus YJL095W, strain BCK1, hits give low values 0.795 and 0.859 | locus YJL129C, strain trk1, hits give low values 0.769 | locus YJL154C, strain vps35, hits give low values 0.859 | locus YJL164C, strain tpk1, hits give low values 0.757 | locus YJL166W, strain qcr8, hits give low values 0.667 | locus YJL187C, strain SWE1 (second series), hits give low values 0.829 | locus YJR075W, strain HOC1, hits give low values 0.805
